Reference: PMC4336329 (PLoS ONE, 2015)
The campaign covered roughly 310,000 compounds. About 14,000 (4.5%) showed an effect of 50% or more. Effects have a minus sign here. The sample holds strong results, similar compounds and a random draw of the others, so the mix is not that of the screen.

Target: human ether-à-go-go-related gene (hERG) potassium channel (human, UniProt Q12809)
Assay: primary screen, population patch clamp on CHO cells stably expressing hERG; higher = less effect of the substance
Procedure: Briefly, Chinese hamster ovary (CHO) cells stably expressing the hERG channel were dislodged from tissue culture flasks and dispensed into PPC plates. […] During the recording, background leak currents were estimated by a 100 ms step to -80 mV from an initial holding potential of -70 mV and subtracted from the subsequent current measurement. The campaign was conducted in two phases using slight differences in recording protocol. In the first phase, the initial voltage pulse used a 100 ms step to -30 mV from a holding potential of -70 mV, a 2 s conditioning step to +25 mV, and a 2 s test step to -30 mV. During the second phase of the screen, the potential during the conditioning step was raised to +45 mV. In both phases of the campaign, a secondary voltage pulse was applied using the same parameters as the second phase initial pulse. The initial and secondary pulses were applied in the absence of compound, and upon application of 1 μM and 10 μM test concentrations. […]
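Further: peak tail current of the secondary pulse compared with the same well before compound.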

Chain of human ether-à-go-go-related gene (hERG) potassium channel (Q12809 whole entry, looked up): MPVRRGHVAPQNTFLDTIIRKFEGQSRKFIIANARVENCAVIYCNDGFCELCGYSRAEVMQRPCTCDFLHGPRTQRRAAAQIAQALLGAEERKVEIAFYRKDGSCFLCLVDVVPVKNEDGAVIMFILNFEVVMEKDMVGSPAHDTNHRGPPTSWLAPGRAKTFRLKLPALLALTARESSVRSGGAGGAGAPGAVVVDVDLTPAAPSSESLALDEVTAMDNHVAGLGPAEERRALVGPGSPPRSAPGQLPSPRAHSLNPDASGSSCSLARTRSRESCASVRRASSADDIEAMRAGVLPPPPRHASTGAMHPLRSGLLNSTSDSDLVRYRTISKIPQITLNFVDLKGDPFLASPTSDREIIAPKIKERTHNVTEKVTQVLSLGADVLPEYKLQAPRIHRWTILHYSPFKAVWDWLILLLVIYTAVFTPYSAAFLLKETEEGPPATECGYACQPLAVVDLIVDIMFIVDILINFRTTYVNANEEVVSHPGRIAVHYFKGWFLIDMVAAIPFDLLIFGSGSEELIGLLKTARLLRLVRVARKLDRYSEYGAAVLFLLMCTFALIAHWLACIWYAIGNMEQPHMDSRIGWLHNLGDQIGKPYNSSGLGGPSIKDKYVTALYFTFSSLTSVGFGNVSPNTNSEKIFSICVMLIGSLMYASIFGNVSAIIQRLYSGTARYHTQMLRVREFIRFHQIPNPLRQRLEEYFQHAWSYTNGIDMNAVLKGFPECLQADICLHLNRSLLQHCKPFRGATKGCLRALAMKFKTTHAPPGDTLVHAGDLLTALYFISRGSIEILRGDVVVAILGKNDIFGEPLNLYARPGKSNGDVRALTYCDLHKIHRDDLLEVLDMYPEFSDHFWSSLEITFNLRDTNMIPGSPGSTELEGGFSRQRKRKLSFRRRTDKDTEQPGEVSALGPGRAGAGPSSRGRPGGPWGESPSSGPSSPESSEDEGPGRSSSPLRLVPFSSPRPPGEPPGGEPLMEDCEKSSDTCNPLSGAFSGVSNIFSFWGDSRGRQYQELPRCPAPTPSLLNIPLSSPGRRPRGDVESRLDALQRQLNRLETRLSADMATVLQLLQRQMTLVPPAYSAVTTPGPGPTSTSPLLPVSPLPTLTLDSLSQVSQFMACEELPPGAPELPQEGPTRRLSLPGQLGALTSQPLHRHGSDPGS

| Structure (SMILES) | hERG current change (%, negative = inhibition) at 10uM |
| --- | --- |
| COc1ccc(C(=O)Nc2nc(N)n(-c3ccccc3)n2)cc1 | -11.4% |
| Cc1cc(=O)[nH]c2c1c(C)nn2C1CCCCC1 | -3.84% |
| COc1ccccc1/C=C/C=N/NC(=O)CN1CCN(S(=O)(=O)c2ccc(C)cc2)CC1 | -50.2% |
| O=C(Nc1ccc(Cl)cc1)N1CCC(CO)(Cc2ccccc2)CC1 | -46.6% |
| Cc1cc(C)nc(SCc2ccc(C(=O)N/N=C/c3ccncc3)cc2)n1 | -50.5% |
| Cc1cc(C(=O)Nn2c(-c3ccc(Br)cc3)nc3ccccc3c2=O)ccc1[N+](=O)[O-] | 8.86% |
| O=C(Nc1cc(C(F)(F)F)ccc1Cl)C(Sc1cccc[n+]1[O-])c1ccccc1 (stereo not drawn) | -14.5% |
| Cc1ccc(-n2c(=O)[nH]c3ncccc3c2=O)cc1 | 30.2% |
| CC(C)NC(=O)CN1C(=O)CSc2ccc(S(=O)(=O)N3CCCC3)cc21 | 15.6% |
| COC(=O)c1ccc(NC(=S)NC2CCc3ccccc32)cc1 (stereo not drawn) | -13.9% |
| CCn1cc(C(=O)N2CCN(c3cccc(Cl)c3)CC2)c2cc(OC)c(OC)cc2c1=O | -64.8% |
| CCOC(=O)c1ccc(NC(=S)N(CCCN2CCCCC2)Cc2ccco2)cc1 | -72.7% |
| Cc1ccc(-n2c(SCC(=O)Nc3ccc(Cl)cc3)nc(O)cc2=O)cc1 | 9.08% |
| CC(CN1CCCCC1)NC(=O)c1cc(-c2ccccn2)nc2ccc(Cl)cc12 (stereo not drawn) | -21.8% |
| Cc1oncc1C(=O)Nc1cccc(C#N)c1 | 4.43% |
| Cc1ccc(S(=O)(=O)N(Cc2ccc(F)cc2)Cc2ccco2)cc1 | 2.28% |
| Cc1ccc(S(=O)(=O)N2CCN(C(=O)c3ccccn3)CC2)c(C)c1 | 20.1% |
| Cc1ccc(S(=O)(=O)N2CCC(=O)N(C(COCc3cccc(Cl)c3)C(C)C)CC2)cc1 (stereo not drawn) | -35.2% |
| NC(=O)CCCC1=NS(=O)(=O)c2ccccc2N1 | 11.5% |
| Cc1cnc(C(=O)OCC(=O)Nc2c(Cl)cc(Cl)cc2Cl)cn1 | 12.7% |
| COc1cc(-c2nc(CN3CCN(CC(C)C)C(=O)[C@@H]3C)c(C)o2)ccc1F | -14.2% |
| CC1CCN(S(=O)(=O)c2cc([N+](=O)[O-])ccc2Cl)CC1 | -24% |
| CC(=O)N(c1ccc2oc(=O)sc2c1)S(=O)(=O)c1cccc2cccnc12 | 5.98% |

| Structure (SMILES) | hERG current change (%, negative = inhibition) at 10uM |
| --- | --- |
| N#CC1(NC(=O)CSc2nc3ccc([N+](=O)[O-])cc3s2)CCCCC1 | -69.5% |
| Cc1nonc1NC(=O)CSc1nnc(-c2ccoc2C)n1CC(C)C | -17.1% |
| O=C(CCN1C(=O)c2ccccc2C1=O)N1CCC(c2ccccc2)C1 (stereo not drawn) | -43% |
| Cc1ccc(NC(=O)C2C3C=CC4(O3)C2C(=O)N(CCCN2CCCCC2)C4C(=O)NC2CCCCC2)cc1Cl (stereo not drawn) | 16.3% |
| NCCCN1CCN(c2ccccc2)CC1 | -8.45% |
| CCCCC[C@H]1CN(C2CCCCC2)C(=O)[C@@H]1CC(=O)NCc1ccccc1 | -67.7% |
| Cn1c(-c2ccccc2)cnc1SCc1nc2ccccc2c(=O)[nH]1 | -59.9% |
| Cc1c[nH]c2cccc(OCC(O)CNC(C)(C)C)c12.Cl (stereo not drawn) | -8.91% |
| N#C/C(=N\Nc1ccccc1)C(=N)N1CCOCC1 | -7.71% |
| CC(C)(C)C(=O)N1CCC(O)(CS(=O)(=O)c2ccc(Cl)c(Cl)c2)CC1 | -5.3% |
| O=C(CCc1nc2ccccc2c(=O)[nH]1)NNC(=O)COc1ccc(Br)cc1 | 6.48% |
| CC(C)(C)C(=O)N1CCN(c2ncnc3scc(-c4ccccc4)c23)CC1 | -30% |
| Cc1ccc(-c2ccc(=O)n(CCC(=O)NCCN3CCCCC3C)n2)cc1 (stereo not drawn) | -58.7% |
| O=C(COc1ccc(Cl)cc1Cl)N/N=C1\CCCc2ccccc21 | 2.52% |
| CN(C)CCCOc1ccc(Cl)cc1Br.O=C(O)C(=O)O | -69.3% |
| COc1ccc(Cl)cc1NC(=O)CNc1ccccc1CN(C)C1CCCCC1 | -37.9% |
| Cl.OCCN(CCO)CC(O)COc1ccc2c(c1)OCO2 (stereo not drawn) | 2.18% |
| Cc1cccc2[nH]c(CN(C)Cc3nc(CC4CC4)no3)nc12 | -11.8% |
| CCN(CC)c1ccc(NC(=O)COc2ccc(N(C)S(=O)(=O)c3cccs3)cc2)cc1 | 8.15% |
| Cc1ccc(CNC(=O)CN2C(=O)COc3ccc(C)cc32)cc1 | -5.06% |
| O=C(CCNC(=O)c1ccc([N+](=O)[O-])cc1)NCCc1ccccc1 | -27.8% |
| CCCC1=[N+](CC(C)=O)CCn2c(C)ccc21.[Br-] | 20.1% |
